# DT40 TDP1 CPT = qHTS for Inhibitors of human tyrosyl-DNA phosphodiesterase 1 (TDP1): qHTS in cells in presence of CPT; chicken DT40 Tdp1-/-;hTDP1 cells + 20 nM CPT, ATP luminescence, 48 h; Potency, µM (highest dose often 46.2 µM), without a hit: at the highest dose activity change, negative = growth inhibition, most hits filed as inhibitors; 420,000 tested, 12% active; note: potency is the fitted concentration of half-maximal effect; % is set by controls: 0 for no effect and ±100 for the full control effect; nearly all actives have a fitted effect of over 55% in size
#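 Chicken DT40 Tdp1-/- cells stably complemented with human TDP1 were seeded at 400 cells/well in medium containing 20 nM camptothecin, exposed to pin-transferred compounds, and grown at 37 °C for at least 48 hr. Viability was read as ATP luminescence.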
# DT40 TDP1 no CPT = qHTS for Inhibitors of human tyrosyl-DNA phosphodiesterase 1 (TDP1): qHTS in cells in absence of CPT. DT40 Tdp1-/- hTDP1 cells, no CPT, ATP luminescence, 48 h. Potency, µM (titrated, usually from 46.2 µM), for inactives: at the top dose activity change, negative = growth inhibition, usual class: inhibitors. 420,000 tested, 15% active; note: potency is the fitted concentration of half-maximal effect; % is set by controls: 0 for no effect and ±100 for the full control effect; nearly all actives have a fitted effect of over 55% in size
#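 DT40 Tdp1-/-;hTDP1 cells, no CPT (DMSO vehicle only), 400 cells/well; compounds pin-transferred; ≥48 hr, 37 °C; CellTiter-Glo 30 min RT dark, luminescence read.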
# HepG2 viability = qHTS for Inhibitors of TGF-b: Cytotox Counterscreen. HepG2 CAGA-GFP viability, ATP luminescence, 18 h. Potency, µM (series often up to 46.1 µM), for inactives: top-dose activity change, negative = cytotoxicity, hits mostly cytotoxic. 410,000 tested, 0.76% active. AID 588856, 2011; note: potency is the fitted concentration of half-maximal effect
#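 HepG2 CAGA-GFP cells (1000/well, DMEM with 1% FBS) received compound, then TGF-beta at 500 pg/mL final, and were incubated 18 hours at 37 degrees C. Viability was read by CellTiter-Glo luminescence. Media-only wells were set as complete cell-killing and DMSO as no toxicity.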
# IL1B secr inh = qHTS for Inhibitors of Inflammasome Signaling: IL-1-beta AlphaLISA Primary Screen; THP-1 LPS/ATP IL-1B secretion, AlphaLISA, 16 h; active compounds read low; activity change, % at 57.5 µM; 360,000 tested, 4.7% active; AID 743279, 2014; in the data active = activity change below about -50%; inconclusive = mostly about -30% to -49%; note: % is set by controls: 0 for no effect and ±100 for the full control effect
#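 Secreted IL-1B measured by AlphaLISA bead assay after 16 h compound exposure of THP-1 cells; compounds (final up to 57.5 uM) added 1 h before LPS (250 ng/mL) and ATP (1.25 mM) stimulation; lower signal means less secretion.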
# TGFb SMAD3 inh = qHTS for Inhibitors of TGF-b; HepG2 CAGA-GFP TGF-b/SMAD3 reporter, GFP fluorescence, 18 h; TGF-beta stimulated, 500 pg/mL final; 410,000 tested, 1.2% active; AID 588855, 2011; Potency, µM (series often up to 46.1 µM), without a hit: top-dose activity, negative = inhibition, usual class: inhibitors; note: potency is the fitted concentration of half-maximal effect; % is set by controls: 0 for no effect and ±100 for the full control effect; nearly all actives have a fitted effect of over 65% in size
#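 Using HEPG2 CAGA-GFP reporter cells at 1000 cells/well, we pinned test compounds, stimulated with recombinant TGF-beta (500 pg/mL final) and measured total well GFP after 18 h.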
# ASM inhibitor = Inhibitors of Secretory Acid Sphingomyelinase (S-ASM): qHTS; Sphingomyelin phosphodiesterase (Homo sapiens), P17405; placental ASM, HMU-PC fluorogenic substrate, 60 min; Potency, µM (doses to about 57.5 µM), for the others: top-dose activity change, negative = inhibition, actives largely listed as inhibitors; 340,000 tested, 0.006% active; note: potency is the fitted concentration of half-maximal effect
# Target sequence (P17405 47-631 limits assumed): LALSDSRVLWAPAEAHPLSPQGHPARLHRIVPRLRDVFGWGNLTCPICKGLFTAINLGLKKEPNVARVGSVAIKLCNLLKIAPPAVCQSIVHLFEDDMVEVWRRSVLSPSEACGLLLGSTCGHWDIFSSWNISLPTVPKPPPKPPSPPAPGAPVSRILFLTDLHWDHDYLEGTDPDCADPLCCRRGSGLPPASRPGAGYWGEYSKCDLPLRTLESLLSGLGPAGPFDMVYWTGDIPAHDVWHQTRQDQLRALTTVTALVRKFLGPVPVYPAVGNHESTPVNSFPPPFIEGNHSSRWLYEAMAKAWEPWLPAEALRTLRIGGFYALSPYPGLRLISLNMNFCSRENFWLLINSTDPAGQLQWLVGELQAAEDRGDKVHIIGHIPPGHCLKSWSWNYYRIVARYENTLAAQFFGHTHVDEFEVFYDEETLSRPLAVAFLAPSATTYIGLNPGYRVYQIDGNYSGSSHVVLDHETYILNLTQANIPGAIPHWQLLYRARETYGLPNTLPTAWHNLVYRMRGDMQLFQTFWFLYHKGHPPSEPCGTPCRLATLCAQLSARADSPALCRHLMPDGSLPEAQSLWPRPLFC
#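 Human placenta-derived ASM enzyme was preincubated with compound for 10 minutes at room temperature, then given fluorogenic substrate HMU-PC0 (9 uM final) for 60 minutes at 37 °C; a pH 10 stop preceded fluorescence reading at Ex 386/Em 447 nm.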
# * = called active by the depositor; i = inactive; u = inconclusive; x = no result given; [ ] = another dose, or the depositor's remark. Most compounds without a hit are left out; they make up all but 19% or so of the library. Unless noted, calls come from the whole dose curve; as a rule, active = well fitted curve in the direction sought with a large enough effect; inconclusive = small, poorly fitted or top-dose-only effect, or another doubt; inactive = no such curve, though single readings can be large; an effect the other way counts as inactive or inconclusive.
SMILES,DT40 TDP1 CPT,DT40 TDP1 no CPT,HepG2 viability,IL1B secr inh,TGFb SMAD3 inh,ASM inhibitor
O=C(CSCc1ccccc1Cl)NCc1ccc(Cl)c(Cl)c1,u,u,-43%,x,u,x
CCCCn1c(SCC(=O)NC(=O)Cc2ccccc2)nc2ccccc2c1=O,-13%,6%,-22%,15,-3%,-5%
OC(CNCc1ccc(F)cc1)(c1ccc(F)cc1)c1ccc(F)cc1,23µM*,u,-81%,-55*,-15%,-1%
COc1cc(C)nc(NCc2ccccc2)n1,u,u,-28%,18,1%,8%
Cc1cc(C)nc(SCc2nnc(SCC(=O)Nc3nccs3)n2C)n1,12%,10%,-74%,-9,33%,0%
CCn1nc(C)c(CNC(=O)CC2C(=O)NCCN2CC(C)C)c1C (configuration not stated),-2%,-19%,-16%,-2,-16%,32%
O=C(Nc1nnc(SCC(=O)N2CCCCC2)s1)c1ccc(F)cc1F,-17%,9%,1%,-4,7%,-1%
O=C(COC(=O)c1ccccc1OCc1ccccc1Cl)NCC1CCCO1 (configuration not stated),u,u,-34%,-51*,u,-1%
O=c1cc(CSc2ccc(Cl)cc2)nc(-c2ccccc2)[nH]1,-15%,-19%,-20%,27,-18%,0%
O=C(O)CSCC(=O)N1N=C2/C(=C/c3ccccc3)CCCC2C1c1ccccc1 (configuration not stated),-17%,-25%,-5%,2,-9%,5%
CCOC(=O)Cn1nc(C)c(NC(=O)COc2ccc([N+](=O)[O-])cc2)c1C,19%,17%,-14%,11,-5%,6%
CN(C)CCCNC(=O)C(=O)NCC(c1cccs1)S(=O)(=O)c1ccc(F)cc1 (configuration not stated),u,-3%,9%,-2,18%,5%
CC(C)(C)OC(=O)Nc1ccccc1-n1nnnc1C(C(=O)c1ccccc1)N1CCN(c2ccccn2)CC1 (configuration not stated),u,u,x,-4,x,x
CCOC(=O)C(=Cc1ccc(OCc2ccc([N+](=O)[O-])cc2)c(OC)c1)C(=O)OCC,13µM*,15µM*,-72%,-101*,u,-4%
CCOC(=O)N1CCN(C(=O)c2cc3n(n2)C(C(F)(F)F)CC(c2ccc4c(c2)OCO4)N3)CC1 (configuration not stated),u,15µM*,-4%,0,u,-2%
CCc1ccc2[nH]c(O)c(N=NC3=NC(=O)CS3)c2c1,2.6µM*,1.8µM*,-21%,37,u,-4%
C=CCOc1c(Br)cc(CNc2ccc(NC(=O)CCC)cc2)cc1OCC,u,16µM*,1%,0,-4%,-19%
Cc1ccc(-c2nc3ncccc3o2)cc1NC(=O)c1ccc([N+](=O)[O-])o1,15µM*,16µM*,-21%,-97*,-27%,-6%
COc1cc(=O)n2c(c1C(=O)NCc1ccco1)CCN(C(=O)c1cccnc1SC)CC2,12%[9.04 µM],-5%,x,x,x,x
c1ccc(-c2oc3ncnc(NCCN4CCOCC4)c3c2-c2ccccc2)cc1,u,u,-41%,-82*,-15%,2%
c1ccc(NC2=NCCN2CC2CCCCC2)cc1,4%,-3%,0%,13,5%,4%
O=C(c1cccs1)N1CCCC(N2CCN(c3cccc(C(F)(F)F)c3)CC2)C1 (configuration not stated),u,u,-21%,i,-15%,0%
O=C(CSc1nc2ncc(Br)cc2[nH]1)c1cccc([N+](=O)[O-])c1,-5%,-16%,7%,14,2%,3%
Cc1cc(NC(=O)c2cc([N+](=O)[O-])ccc2Cl)no1,u,16µM*,-26%,u,-23%,6%
CC1CCN(C(=O)CN2C(=O)NC(C)(c3ccc4ccccc4c3)C2=O)CC1 (configuration not stated),18µM*,16µM*,-14%,4,-7%,-1%
SMILES,DT40 TDP1 CPT,DT40 TDP1 no CPT,HepG2 viability,IL1B secr inh,TGFb SMAD3 inh,ASM inhibitor
CCCCC(C(=O)NC1CCCC1)N(C(=O)c1snc(C(N)=O)c1N)c1ccc(C)cc1 (configuration not stated),18µM*,u,1%,-17,-1%,84%
CSc1ccc(C(=O)C2CCCN(Cc3cccc4nccnc34)C2)cc1 (configuration not stated),15µM*,u,-14%,-20,-12%,3%
COc1cccc(CNc2ncnc3nc[nH]c23)c1,u,u,1%,x,1%,x
CCOc1ccc(/C=N/OCC(=O)Nc2cc(C)on2)cc1,-3%,u,0%,34,4%,-1%
Cc1ccc2nc(-c3ccc(Cl)cc3)c(Cc3ccccc3C(F)(F)F)n2c1,26µM*,u,-4%,-11,0%,x
CCNc1nc(CN2CCCCC2)nc2scc(-c3ccccc3)c12,12µM*,16µM*,-35%,-91*,u,0%
c1ccc(N2CCN(c3ncnc4sc5c(c34)CCC5)CC2)cc1,21µM*,21µM*,-4%,-7,-12%,-7%
COc1ccc(C2CC(c3ccc4ccccc4c3)=NN2C(=O)COC(=O)C2CCC(=O)N2)cc1 (configuration not stated),16µM*,u,14%,-69*,-19%,-26%
COc1ccccc1NC(=O)CSc1nnc(NC(=O)c2ccco2)s1,8%,0%,8%,0,-5%,-2%
COc1cccc(/C=N/NC(=O)c2cccc([N+](=O)[O-])c2)c1OS(=O)(=O)c1ccccc1,u,16µM*,-13%,-20,0%,-7%
CC(/C=N/NC(=O)c1c(Br)cnn1C)=C\c1ccccc1,-20%,u,-17%,-52*,-5%,-3%
Cc1c2ccccc2nc2c(F)c(NCCO)c(F)c(F)c12,u,u,-6%,-87*,47%,-4%
CCCCOc1ccc(CNC(=O)CN2CCSc3ccccc32)cc1,x,x,-31%,x,u,x
Cc1ccnc(SCc2cc(=O)c(OC(=O)c3ccc(Cl)c([N+](=O)[O-])c3)co2)n1,-16%,-4%,1%,14,0%,-1%

# Screening results (PubChem BioAssay)
